# Results reported in PubChem BioAssay.
# Activity calls are given as the source filed them. Cut-off read from the data, not from the text of the source, unless noted: active = inhibition above about 80%; inactive = the rest.
# What was measured:
# [1] = LFS_MB_P medulloblastoma growth inhibition, cell-based, chromothripsis tumors, cisplatin or BGB combos (AID 1671449); conditions: LFS_MB_P medulloblastoma cells;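 note: cells exposed for 96 hours; 0% = vehicle DMSO and 100% = killing by high DMSO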
# [2] = HDN33 neuroblastoma growth inhibition, cell-based, chromothripsis tumors, cisplatin or BGB combos (AID 1671450); conditions: HDN33 neuroblastoma cells, stronger effect = higher value;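 note: cells exposed to compound for four days; 0% = vehicle DMSO and 100% = cell killing by high DMSO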
# [3] = ICB984 medulloblastoma cell growth inhibition, synergistic combos for chromothripsis tumors, cisplatin or BGB combos (AID 1671451; call rule not given here;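 note: cells exposed for 96 hours before readout; 0% = vehicle DMSO and 100% = killing by high DMSO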); conditions: ICB984 medulloblastoma cells, drug combinations, stronger effect = higher value
# [4] = LFS_MB_1R medulloblastoma cell growth inhibition, synergistic combos for chromothripsis tumors, cisplatin or BGB combos (AID 1671452); conditions: LFS_MB_1R medulloblastoma cells, stronger effect = higher value;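 note: cells exposed for 96 hours before readout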
# [5] = HTB85 osteosarcoma cell growth inhibition, synergistic combos for chromothripsis tumors, BGB or cisplatin IC20 combos (AID 1671453); conditions: HTB85 osteosarcoma cells, drug combinations, stronger effect = higher value;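 note: cells exposed for 96 hours before readout; 0% = vehicle DMSO and 100% = high DMSO killing control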
# [6] = CRL2098 osteosarcoma cell growth inhibition, synergistic combos for chromothripsis tumors, BGB or cisplatin IC20 combos (AID 1671454); conditions: CRL2098 osteosarcoma cells, drug combinations, stronger effect = higher value;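 note: cells exposed for 96 h before readout; 0% = vehicle DMSO and 100% = killing by high DMSO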
# [7] = HD-MB03 medulloblastoma cell growth inhibition, synergistic combos for chromothripsis tumors, BGB or cisplatin IC20 combos (AID 1671455; in the data active = inhibition above about 83%;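 note: 0% = vehicle DMSO and 100% = high DMSO as cytotoxic control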); conditions: HD-MB03 medulloblastoma cells, stronger effect = higher value
# [8] = UWB1.289 ovarian carcinoma cell growth inhibition, synergistic combos for chromothripsis tumors, BGB or cisplatin combos (AID 1671456); conditions: UWB1.289 ovarian carcinoma cells, stronger effect = higher value;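 note: cells exposed to compound for four days; 0% = vehicle DMSO and 100% = killing by high DMSO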
# [9] = LFS_MB_2R medulloblastoma cell growth inhibition, synergistic combos for chromothripsis tumors, cisplatin combos (AID 1671457); conditions: LFS_MB_2R medulloblastoma cells, stronger effect = higher value;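 note: cells exposed to compound for four days before readout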
# [10] = MDA-MB-436 breast carcinoma cell growth inhibition, synergistic combos for chromothripsis tumors, BGB or cisplatin combos (AID 1671458; call rule not given here;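 note: cells exposed for 96 hours; 0% = vehicle DMSO and 100% = killing by high DMSO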); conditions: MDA-MB-436 breast carcinoma growth inhibition, drug combinations, stronger effect = higher value
# [11] = UWB1.289_BRCA1 ovarian cancer growth, cell-based, BGB or cisplatin combinations (AID 1671459); conditions: UWB1.289 BRCA1 ovarian carcinoma, drug combinations, stronger effect = higher value
# [12] = human astrocyte viability loss, single and combined drugs, cytotoxicity control for chromothriptic childhood tumor combination screen, cell-based, BGB or cisplatin IC20 combos (AID 1671460); conditions: Human astrocytes, drug combinations, stronger effect = higher value;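 note: cells exposed to compounds for 96 hours before viability readout; 0% = vehicle and 100% = killing control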
# [13] = growth inhibition of BT084 medulloblastoma cells, cell-based, ICGC_MB145, cisplatin and BGB IC40 combos (AID 1671461); conditions: drug combinations, stronger effect = higher value;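 note: cells exposed to drugs for 96 hours; 0% = vehicle DMSO and 100% = high DMSO full killing control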
# [14] = growth inhibition of RCMB18 medulloblastoma cells, cell-based, cisplatin and BGB IC40 combos (AID 1671462); conditions: stronger effect = higher value;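 note: cells exposed to compound for four days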
# [15] = growth inhibition of CRL1545 osteosarcoma cells, cell-based, cisplatin and BGB IC20 combos (AID 1671464); conditions: stronger effect = higher value;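 note: cells exposed to compound for 96 hours before readout; 0% = vehicle DMSO and 100% = high DMSO killing control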
# [16] = viability rescue of complex I mutant cybrids, primary screen, cell-based, galactose medium, ATP luminescence (AID 1645843;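 active = z-score of at least 1.8 in each of two replicates, scored against plate mean and spread of sample wells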;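 note: positive z means more ATP and so rescue of galactose-driven cybrid death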); conditions: complex I mutant cybrid cells, 72 h, stronger effect = higher value
# [17] = measured here: combination with BGB IC40, at 0.05 µM
# [18] = measured here: with BGB IC20 combination, at 0.5 µM
# [19] = measured here: with cisplatin IC20 combination, at 0.5 µM
# [20] = measured here: combination with cisplatin, at 0.5 µM
# [21] = measured here: combination with cisplatin, at 5 µM
structure (smiles),measurement,setting,value
O=C1N=c2ccccc2=C1c1c(O)[nH]c2ccccc12,inhibition,"[1]; at 0.5 µM, stronger effect = higher value",-10.5% (inactive)
same,inhibition,"[1]; measured here: combination with BGB IC20, at 0.005 µM",-1.18%
same,inhibition,"[1]; measured here: combination with BGB IC40, at 0.005 µM",-11.2%
same,inhibition,[1]; [17],-2.67%
same,inhibition,"[1]; measured here: combination with cisplatin, at 0.5 µM, stronger effect = higher value",-21%
same,inhibition,"[1]; measured here: combination with cisplatin, at 5 µM, stronger effect = higher value",114%
same,inhibition,"[2]; BGB combo, at 5 µM",61%
same,inhibition,[2]; at 0.5 µM,5.47% (inactive)
same,inhibition,"[2]; cisplatin combo, at 5 µM",51.4%
same,inhibition,[2]; [18],16.4%
same,inhibition,[2]; [19],-3.78%
same,inhibition,"[2]; single agent, at 5 µM",45.3%
same,inhibition,"[3]; BGB IC20 combo, at 0.005 µM",11.6%
same,inhibition,"[3]; BGB IC40 combo, at 0.005 µM",12.6%
same,inhibition,"[3]; BGB IC40 combo, at 0.05 µM",98.1%
same,inhibition,[3]; at 0.5 µM,-13.3% (inactive)
same,inhibition,"[3]; cisplatin combo, at 0.05 µM",98%
same,inhibition,"[3]; cisplatin combo, at 0.5 µM",-8.2%
same,inhibition,"[3]; cisplatin combo, at 5 µM",-23.1%
same,inhibition,"[3]; measured here: 5 uM single agent, at 5 µM",-12.3%
same,inhibition,[4]; at 0.5 µM,38.6% (inactive)
same,inhibition,[4]; [17],-8.14%
same,inhibition,[4]; [20],68.7%
same,inhibition,[4]; [21],104%
same,inhibition,[5]; at 0.5 µM,-27.2% (inactive)
same,inhibition,"[5]; measured here: with BGB IC20, at 0.5 µM",-36.8%
same,inhibition,"[5]; measured here: with BGB IC20, at 5 µM",49.4%
same,inhibition,"[5]; measured here: with cisplatin IC20, at 0.5 µM",-31.8%
same,inhibition,"[5]; measured here: with cisplatin IC20, at 5 µM",19.9%
same,inhibition,"[5]; single agent, at 5 µM",73.7%
same,inhibition,[6]; at 0.5 µM,-38.8% (inactive)
same,inhibition,"[6]; measured here: combination with BGB at IC20, at 0.5 µM",-85.6%
same,inhibition,"[6]; measured here: combination with cisplatin at IC20, at 0.5 µM",-13.6%
same,inhibition,[7]; at 0.5 µM,-7.99% (inactive)
same,inhibition,"[7]; measured here: combo with BGB at IC20, at 0.5 µM",-0.15%
same,inhibition,"[7]; measured here: combo with cisplatin at IC20, at 0.5 µM",-18.7%
same,inhibition,[8]; at 0.5 µM,-2.76% (inactive)
same,inhibition,"[8]; measured here: inhibition with BGB combination, at 0.05 µM",-4.21%
same,inhibition,"[8]; measured here: inhibition with cisplatin combination, at 0.05 µM",-14.6%
same,inhibition,[9]; at 0.5 µM,-4.68% (inactive)
same,inhibition,[9]; [20],-7.54%
same,inhibition,[9]; [21],96.6%
same,inhibition,[10]; at 0.5 µM,0.62% (inactive)
same,inhibition,"[10]; measured here: BGB combination, at 0.5 µM",-2.01%
same,inhibition,"[10]; measured here: BGB combination, at 5 µM",38.1%
same,inhibition,"[10]; measured here: cisplatin combination, at 0.5 µM",2.13%
same,inhibition,"[10]; measured here: cisplatin combination, at 5 µM",46%
same,inhibition,"[11]; BGB combination, concentration series, at 5 µM",47.2%
same,inhibition,[11]; at 0.5 µM,-5.34% (inactive)
same,inhibition,"[11]; cisplatin combination, concentration series, at 5 µM",63.2%
same,inhibition,[12]; at 0.5 µM,-0.99% (inactive)
same,inhibition,"[12]; measured here: combo with BGB IC20, at 0.5 µM",17.5%
same,inhibition,"[12]; measured here: combo with cisplatin IC20, at 0.5 µM",-29.2%
same,inhibition,[13]; at 0.5 µM,-8.62% (inactive)
same,inhibition,"[13]; cisplatin combination, at 0.5 µM",-4.64%
same,inhibition,"[13]; cisplatin combination, at 5 µM",99.5%
same,inhibition,"[13]; measured here: BGB IC40 combination 0.05 uM, at 0.05 µM",21.5%
same,inhibition,"[13]; single agent, at 5 µM",59.7%
same,inhibition,[14]; at 0.5 µM,50.6% (inactive)
same,inhibition,"[14]; cisplatin combo, at 5 µM",103%
same,inhibition,"[14]; measured here: BGB IC40 combination, at 0.05 µM",-10.1%
same,inhibition,[14]; [20],81.1%
same,inhibition,"[14]; single agent, at 5 µM",98.9%
same,inhibition,[15]; at 0.5 µM,7.46% (inactive)
same,inhibition,[15]; [18],-4.11%
same,inhibition,[15]; [19],11.3%
same,inhibition,"[15]; single agent, at 0.05 µM",-37%
same,inhibition,"[15]; single agent, at 5 µM",95.5%
O=c1c2sc(-c3ccc(F)cc3)cc2ncn1Cc1nc2ccccc2[nH]1,z-score,[16],0.44 (inactive)
Cc1ccccc1-n1cc(-c2ccnc(NCc3nnc4n3CCCC4)n2)cn1,z-score,[16],-0.305 (inactive)
